How the values were obtained:
Test in all cases: DAPPL (digital affinity profiling via proximity ligation, sequencing); 10 mM Tris-HCl pH 7.5, 50 mM NaCl, 1 mM DTT, 4% glycerol, room temperature, 30 min; GST-TFs on glutathione beads, 16-mer random dsDNA library, 0.1% formaldehyde crosslink after washing; high values mean tight binding
[1] = target: T1, FLI1 (Homo sapiens, UniProt Q01543 1-452); settings: protein: recombinant; tags: N-terminal GST; dsDNA, one strand shown
T1 sequence: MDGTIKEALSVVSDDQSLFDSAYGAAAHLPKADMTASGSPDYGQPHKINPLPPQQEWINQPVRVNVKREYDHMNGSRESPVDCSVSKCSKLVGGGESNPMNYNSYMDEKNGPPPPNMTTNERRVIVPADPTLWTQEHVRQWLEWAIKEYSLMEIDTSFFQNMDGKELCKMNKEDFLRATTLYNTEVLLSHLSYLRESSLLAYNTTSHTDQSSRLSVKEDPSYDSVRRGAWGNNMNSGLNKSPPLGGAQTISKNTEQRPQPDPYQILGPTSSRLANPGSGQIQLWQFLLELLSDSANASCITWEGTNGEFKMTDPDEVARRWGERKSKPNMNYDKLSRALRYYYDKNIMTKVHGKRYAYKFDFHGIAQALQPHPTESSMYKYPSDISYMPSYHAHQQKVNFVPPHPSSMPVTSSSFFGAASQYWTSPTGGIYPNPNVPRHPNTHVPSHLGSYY
In short: (§1)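 Each value of binding signal is a hexamer's read frequency for a factor divided by the same hexamer's frequency in the tag-only sample. Barcoded, bead-captured GST fusions of human transcription factors made in yeast were pooled with that sample and incubated with 200 nmole of a random double-stranded 16-mer DNA library in Tris/NaCl/DTT/glycerol buffer at room temperature for 30 min. Washing, 0.1% formaldehyde crosslinking, proximity ligation, PCR and Illumina NextSeq500 sequencing followed.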

[2] = target: T2, ELK1 (Homo sapiens, UniProt P19419 1-428); settings: protein: recombinant; tags: N-terminal GST; dsDNA, one strand shown
T2 sequence: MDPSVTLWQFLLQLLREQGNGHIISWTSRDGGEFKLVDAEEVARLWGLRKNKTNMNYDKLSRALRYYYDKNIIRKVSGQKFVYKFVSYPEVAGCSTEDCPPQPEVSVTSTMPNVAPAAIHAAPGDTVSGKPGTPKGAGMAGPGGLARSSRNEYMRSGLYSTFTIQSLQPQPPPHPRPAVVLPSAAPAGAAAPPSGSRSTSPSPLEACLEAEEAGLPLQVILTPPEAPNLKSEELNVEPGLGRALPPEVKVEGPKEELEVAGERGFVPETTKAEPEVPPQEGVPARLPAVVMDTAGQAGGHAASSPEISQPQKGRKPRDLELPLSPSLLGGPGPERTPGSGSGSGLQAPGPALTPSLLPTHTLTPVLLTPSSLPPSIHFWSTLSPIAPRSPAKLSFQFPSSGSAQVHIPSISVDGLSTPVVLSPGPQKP
In short: as §1

[3] = target: T3, GABPA (Homo sapiens, UniProt Q06546 1-454); settings: protein: recombinant; tags: N-terminal GST; dsDNA, one strand shown
T3 sequence: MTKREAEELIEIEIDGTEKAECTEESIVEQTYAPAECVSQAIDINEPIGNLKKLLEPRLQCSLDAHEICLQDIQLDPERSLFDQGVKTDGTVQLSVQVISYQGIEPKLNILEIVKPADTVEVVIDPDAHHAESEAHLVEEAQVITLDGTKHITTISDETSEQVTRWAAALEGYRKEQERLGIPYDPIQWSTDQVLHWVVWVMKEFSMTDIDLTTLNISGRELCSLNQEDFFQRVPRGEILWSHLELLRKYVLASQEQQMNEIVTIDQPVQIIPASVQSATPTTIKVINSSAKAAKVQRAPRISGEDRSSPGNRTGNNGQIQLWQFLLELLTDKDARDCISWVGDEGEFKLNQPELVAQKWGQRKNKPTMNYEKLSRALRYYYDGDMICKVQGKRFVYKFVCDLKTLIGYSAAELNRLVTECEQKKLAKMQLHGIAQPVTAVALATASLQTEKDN
In short: as §1

[4] = target: T4, ERG (Homo sapiens, UniProt P11308 1-479); settings: protein: recombinant; tags: N-terminal GST; dsDNA, one strand shown
T4 sequence: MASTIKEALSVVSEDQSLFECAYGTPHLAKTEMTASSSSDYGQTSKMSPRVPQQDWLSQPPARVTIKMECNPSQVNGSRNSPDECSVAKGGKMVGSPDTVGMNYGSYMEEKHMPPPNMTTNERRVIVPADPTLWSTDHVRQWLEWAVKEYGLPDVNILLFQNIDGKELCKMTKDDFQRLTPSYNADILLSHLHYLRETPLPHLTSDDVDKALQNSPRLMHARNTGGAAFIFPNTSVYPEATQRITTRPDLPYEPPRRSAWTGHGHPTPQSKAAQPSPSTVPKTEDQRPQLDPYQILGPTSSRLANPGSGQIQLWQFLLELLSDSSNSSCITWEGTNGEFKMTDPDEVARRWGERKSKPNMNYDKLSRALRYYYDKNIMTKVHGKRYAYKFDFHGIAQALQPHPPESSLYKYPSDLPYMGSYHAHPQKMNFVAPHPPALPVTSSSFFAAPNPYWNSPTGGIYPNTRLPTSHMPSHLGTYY
In short: as §1

[5] = target: ELF1 (Homo sapiens, UniProt P32519 1-619); settings: protein: recombinant; tags: N-terminal GST; dsDNA, one strand shown
ELF1, sequence (P32519 whole entry): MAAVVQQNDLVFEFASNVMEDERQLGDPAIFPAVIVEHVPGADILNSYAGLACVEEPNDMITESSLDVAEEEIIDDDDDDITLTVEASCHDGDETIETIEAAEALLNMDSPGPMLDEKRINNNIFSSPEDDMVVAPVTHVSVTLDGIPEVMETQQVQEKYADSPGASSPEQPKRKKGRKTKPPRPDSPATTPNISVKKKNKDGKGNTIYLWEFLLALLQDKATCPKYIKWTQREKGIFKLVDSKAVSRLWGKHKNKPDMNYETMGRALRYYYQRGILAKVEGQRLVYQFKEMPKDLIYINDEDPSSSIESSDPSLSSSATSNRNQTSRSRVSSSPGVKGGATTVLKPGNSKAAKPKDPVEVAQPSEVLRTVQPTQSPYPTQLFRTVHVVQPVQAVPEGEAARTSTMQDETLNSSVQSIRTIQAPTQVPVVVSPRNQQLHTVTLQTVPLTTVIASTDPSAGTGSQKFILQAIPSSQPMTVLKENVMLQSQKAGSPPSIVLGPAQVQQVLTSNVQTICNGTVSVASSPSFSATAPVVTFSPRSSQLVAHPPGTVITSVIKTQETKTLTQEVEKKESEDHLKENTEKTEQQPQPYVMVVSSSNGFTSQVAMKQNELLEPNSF
In short: as §1

[6] = target: T5, EHF (Homo sapiens, UniProt Q9NZC4 1-300); settings: protein: recombinant; tags: N-terminal GST; dsDNA, one strand shown
T5 sequence: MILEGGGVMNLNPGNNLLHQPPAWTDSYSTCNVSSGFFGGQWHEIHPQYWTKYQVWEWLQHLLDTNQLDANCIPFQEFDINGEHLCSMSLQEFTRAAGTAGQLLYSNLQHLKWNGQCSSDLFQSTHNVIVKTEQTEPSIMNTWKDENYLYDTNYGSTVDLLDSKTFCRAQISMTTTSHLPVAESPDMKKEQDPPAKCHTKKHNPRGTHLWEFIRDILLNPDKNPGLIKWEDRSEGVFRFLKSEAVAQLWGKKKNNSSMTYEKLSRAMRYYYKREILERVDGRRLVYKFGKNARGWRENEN
In short: as §1

[7] = target: SPI1 (Homo sapiens, UniProt P17947 1-270); settings: protein: recombinant; tags: N-terminal GST; dsDNA, one strand shown
In short: as §1

[8] = target: SPIB (Homo sapiens, UniProt Q01892 1-262); settings: protein: recombinant; tags: N-terminal GST; dsDNA, one strand shown
SPIB, sequence (Q01892 whole entry): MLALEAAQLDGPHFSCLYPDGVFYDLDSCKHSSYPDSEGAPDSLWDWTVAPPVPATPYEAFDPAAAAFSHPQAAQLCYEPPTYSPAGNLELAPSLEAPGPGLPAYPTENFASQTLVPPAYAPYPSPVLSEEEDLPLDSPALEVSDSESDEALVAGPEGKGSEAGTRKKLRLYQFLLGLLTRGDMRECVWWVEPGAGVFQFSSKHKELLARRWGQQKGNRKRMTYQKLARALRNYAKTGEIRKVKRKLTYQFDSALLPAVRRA
In short: as §1

[9] = target: T6, ELK3 (Homo sapiens, UniProt P41970 1-407); settings: protein: recombinant; tags: N-terminal GST; dsDNA, one strand shown
T6 sequence: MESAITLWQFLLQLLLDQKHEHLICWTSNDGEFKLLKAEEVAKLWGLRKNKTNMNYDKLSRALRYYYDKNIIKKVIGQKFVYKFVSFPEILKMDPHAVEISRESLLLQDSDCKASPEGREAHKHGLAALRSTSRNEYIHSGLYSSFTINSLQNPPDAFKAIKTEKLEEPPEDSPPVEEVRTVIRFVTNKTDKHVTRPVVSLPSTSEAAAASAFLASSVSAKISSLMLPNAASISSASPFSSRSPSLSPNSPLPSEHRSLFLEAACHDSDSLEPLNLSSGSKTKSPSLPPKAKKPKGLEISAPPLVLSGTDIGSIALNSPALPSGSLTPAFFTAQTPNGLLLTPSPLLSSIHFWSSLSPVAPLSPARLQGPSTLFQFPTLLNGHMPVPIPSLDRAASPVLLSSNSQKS
In short: as §1

[10] = target: T7, FEV (Homo sapiens, UniProt Q99581 1-238); settings: protein: recombinant; tags: N-terminal GST; dsDNA, one strand shown
T7 sequence: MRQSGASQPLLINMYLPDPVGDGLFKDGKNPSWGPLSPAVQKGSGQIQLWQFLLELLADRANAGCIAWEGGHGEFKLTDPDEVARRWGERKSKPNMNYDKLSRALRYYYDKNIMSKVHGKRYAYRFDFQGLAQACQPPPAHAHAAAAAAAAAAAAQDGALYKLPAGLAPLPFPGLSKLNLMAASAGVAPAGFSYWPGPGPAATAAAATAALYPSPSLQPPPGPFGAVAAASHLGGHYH
In short: as §1

[11] = target: ETV5 (Homo sapiens, UniProt P41161 1-510); settings: protein: recombinant; tags: N-terminal GST; dsDNA, one strand shown
ETV5, sequence (P41161 whole entry): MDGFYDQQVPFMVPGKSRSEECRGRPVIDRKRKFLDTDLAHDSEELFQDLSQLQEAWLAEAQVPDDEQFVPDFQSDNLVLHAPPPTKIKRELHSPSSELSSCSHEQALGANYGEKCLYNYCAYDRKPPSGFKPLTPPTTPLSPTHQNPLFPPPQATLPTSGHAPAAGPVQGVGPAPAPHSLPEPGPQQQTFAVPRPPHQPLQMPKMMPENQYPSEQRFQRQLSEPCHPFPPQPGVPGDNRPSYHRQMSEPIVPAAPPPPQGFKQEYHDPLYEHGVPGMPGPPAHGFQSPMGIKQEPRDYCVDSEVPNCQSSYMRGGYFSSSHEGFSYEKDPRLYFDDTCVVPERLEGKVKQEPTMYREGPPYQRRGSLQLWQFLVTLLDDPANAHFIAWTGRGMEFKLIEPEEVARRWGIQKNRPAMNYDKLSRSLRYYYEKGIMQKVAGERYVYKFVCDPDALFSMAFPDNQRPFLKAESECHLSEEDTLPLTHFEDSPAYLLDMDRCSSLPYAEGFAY
In short: as §1

[12] = target: HSF1 (Homo sapiens, UniProt Q00613 1-529); settings: protein: recombinant; tags: N-terminal GST; chain copies: 3; dsDNA, one strand shown
HSF1, sequence (Q00613 whole entry): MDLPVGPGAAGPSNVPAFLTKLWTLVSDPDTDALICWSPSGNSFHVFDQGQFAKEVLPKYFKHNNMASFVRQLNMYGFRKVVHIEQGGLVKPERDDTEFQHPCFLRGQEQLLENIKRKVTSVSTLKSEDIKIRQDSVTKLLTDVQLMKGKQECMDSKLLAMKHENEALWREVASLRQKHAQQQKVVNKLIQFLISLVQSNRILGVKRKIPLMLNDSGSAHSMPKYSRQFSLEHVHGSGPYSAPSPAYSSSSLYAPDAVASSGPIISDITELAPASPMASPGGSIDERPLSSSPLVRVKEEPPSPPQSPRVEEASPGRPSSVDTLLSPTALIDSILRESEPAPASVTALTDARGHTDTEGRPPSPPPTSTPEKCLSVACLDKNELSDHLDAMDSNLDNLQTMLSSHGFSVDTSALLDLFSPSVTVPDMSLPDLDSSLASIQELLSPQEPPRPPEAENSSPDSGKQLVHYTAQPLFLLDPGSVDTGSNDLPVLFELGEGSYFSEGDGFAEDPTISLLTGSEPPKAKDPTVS
In short: as §1

[13] = target: T8, SPIC (Homo sapiens, UniProt Q8N5J4 1-248); settings: protein: recombinant; tags: N-terminal GST; dsDNA, one strand shown
T8 sequence: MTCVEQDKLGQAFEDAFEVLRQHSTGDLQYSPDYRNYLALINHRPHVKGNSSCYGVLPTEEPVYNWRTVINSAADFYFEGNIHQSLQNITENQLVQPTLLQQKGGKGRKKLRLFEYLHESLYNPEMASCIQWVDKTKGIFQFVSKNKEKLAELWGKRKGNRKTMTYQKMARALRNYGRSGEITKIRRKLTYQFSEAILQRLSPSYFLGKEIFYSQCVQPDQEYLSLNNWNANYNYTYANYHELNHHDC
In short: as §1

[14] = target: ELF4 (Homo sapiens, UniProt Q99607 1-663); settings: protein: recombinant; tags: N-terminal GST; dsDNA, one strand shown
ELF4, sequence (Q99607 whole entry): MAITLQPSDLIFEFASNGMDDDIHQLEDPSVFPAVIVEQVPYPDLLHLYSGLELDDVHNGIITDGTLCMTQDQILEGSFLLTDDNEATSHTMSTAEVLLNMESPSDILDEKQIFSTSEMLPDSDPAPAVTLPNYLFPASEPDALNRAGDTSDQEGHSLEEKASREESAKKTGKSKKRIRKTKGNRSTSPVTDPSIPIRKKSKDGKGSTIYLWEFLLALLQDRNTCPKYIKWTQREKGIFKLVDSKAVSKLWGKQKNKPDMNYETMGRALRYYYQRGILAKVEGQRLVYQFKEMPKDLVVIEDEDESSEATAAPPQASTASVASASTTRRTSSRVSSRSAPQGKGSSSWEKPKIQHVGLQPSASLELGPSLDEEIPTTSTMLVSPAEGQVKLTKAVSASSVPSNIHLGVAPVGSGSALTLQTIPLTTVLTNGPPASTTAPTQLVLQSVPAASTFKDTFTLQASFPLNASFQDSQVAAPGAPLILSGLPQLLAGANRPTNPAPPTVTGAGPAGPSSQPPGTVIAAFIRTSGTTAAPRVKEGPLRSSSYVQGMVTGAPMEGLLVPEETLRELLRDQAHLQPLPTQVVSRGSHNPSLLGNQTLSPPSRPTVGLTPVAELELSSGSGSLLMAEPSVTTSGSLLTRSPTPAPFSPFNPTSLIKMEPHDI
In short: as §1

[15] = target: T9, ELK4 (Homo sapiens, UniProt P28324-2 1-405); settings: protein: recombinant; tags: N-terminal GST; dsDNA, one strand shown
T9 sequence: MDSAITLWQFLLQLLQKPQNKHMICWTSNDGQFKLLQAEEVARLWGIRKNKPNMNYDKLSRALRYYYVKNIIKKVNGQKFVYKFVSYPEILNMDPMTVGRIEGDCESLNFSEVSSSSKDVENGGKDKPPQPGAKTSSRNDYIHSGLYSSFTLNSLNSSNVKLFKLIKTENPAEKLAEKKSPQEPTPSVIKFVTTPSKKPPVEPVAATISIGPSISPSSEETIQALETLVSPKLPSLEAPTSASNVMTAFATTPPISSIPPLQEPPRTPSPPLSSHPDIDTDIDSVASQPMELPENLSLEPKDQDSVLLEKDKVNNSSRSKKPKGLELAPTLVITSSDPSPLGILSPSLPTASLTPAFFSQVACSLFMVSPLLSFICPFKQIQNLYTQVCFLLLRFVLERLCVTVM
In short: as §1

[16] = target: T10, ETV2 (Homo sapiens, UniProt O00321 1-342); settings: protein: recombinant; tags: N-terminal GST; dsDNA, one strand shown
T10 sequence: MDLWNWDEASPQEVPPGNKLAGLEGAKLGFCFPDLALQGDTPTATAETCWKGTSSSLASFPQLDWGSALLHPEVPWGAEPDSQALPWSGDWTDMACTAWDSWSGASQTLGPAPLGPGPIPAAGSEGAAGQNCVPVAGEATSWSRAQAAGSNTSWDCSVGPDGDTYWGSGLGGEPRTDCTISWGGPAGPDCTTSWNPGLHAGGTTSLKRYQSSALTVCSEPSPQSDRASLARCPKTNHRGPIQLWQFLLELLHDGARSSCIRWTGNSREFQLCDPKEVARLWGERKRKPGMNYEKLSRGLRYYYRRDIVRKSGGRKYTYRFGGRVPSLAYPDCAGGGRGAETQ
In short: as §1

[17] = target: T11, ELF3 (Homo sapiens, UniProt P78545 1-371); settings: protein: recombinant; tags: N-terminal GST; dsDNA, one strand shown
T11 sequence: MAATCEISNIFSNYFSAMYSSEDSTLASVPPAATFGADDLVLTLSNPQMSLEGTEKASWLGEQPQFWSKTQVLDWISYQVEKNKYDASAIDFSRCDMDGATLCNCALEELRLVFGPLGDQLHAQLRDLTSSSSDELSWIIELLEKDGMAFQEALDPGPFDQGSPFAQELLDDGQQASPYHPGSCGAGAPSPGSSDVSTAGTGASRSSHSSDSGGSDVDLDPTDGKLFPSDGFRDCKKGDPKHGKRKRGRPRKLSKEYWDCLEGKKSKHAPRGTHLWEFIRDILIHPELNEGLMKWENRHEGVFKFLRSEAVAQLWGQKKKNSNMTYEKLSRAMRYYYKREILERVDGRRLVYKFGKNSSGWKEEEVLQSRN
In short: as §1

[18] = target: ETV1 (Homo sapiens, UniProt P50549 1-477); settings: protein: recombinant; tags: N-terminal GST; dsDNA, one strand shown
ETV1, sequence (P50549 whole entry): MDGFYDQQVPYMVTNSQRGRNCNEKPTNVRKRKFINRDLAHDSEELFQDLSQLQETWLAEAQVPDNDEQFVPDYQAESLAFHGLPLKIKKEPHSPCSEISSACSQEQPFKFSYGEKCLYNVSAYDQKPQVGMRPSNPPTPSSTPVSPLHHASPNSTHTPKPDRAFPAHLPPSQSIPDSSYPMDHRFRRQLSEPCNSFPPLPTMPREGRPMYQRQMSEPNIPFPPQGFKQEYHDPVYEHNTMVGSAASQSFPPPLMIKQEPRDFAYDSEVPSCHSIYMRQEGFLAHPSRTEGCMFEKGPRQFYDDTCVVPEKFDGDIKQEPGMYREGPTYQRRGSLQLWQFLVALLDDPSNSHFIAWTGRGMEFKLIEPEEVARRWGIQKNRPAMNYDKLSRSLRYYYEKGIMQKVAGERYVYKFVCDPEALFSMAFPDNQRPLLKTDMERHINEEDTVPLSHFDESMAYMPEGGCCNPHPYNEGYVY
In short: as §1

For ACGTAC, the binding signal [1] was 1.24 fold enrichment (6-mer frequency, TF over GST control), the binding signal [2] was 1.16 fold enrichment (6-mer frequency, TF over GST control) and the binding signal [3] was 1.13 fold enrichment (6-mer frequency, TF over GST control). For the same sequence, the binding signal [4] was 1.08 fold enrichment (6-mer frequency, TF over GST control), the binding signal [5] was 1.16 fold enrichment (6-mer frequency, TF over GST control) and the binding signal [6] was 1.15 fold enrichment (6-mer frequency, TF over GST control). For the same sequence, the binding signal [7] was 1.18 fold enrichment (6-mer frequency, TF over GST control), the binding signal [8] was 1.11 fold enrichment (6-mer frequency, TF over GST control) and the binding signal [9] was 1.19 fold enrichment (6-mer frequency, TF over GST control). For the same sequence, the binding signal [10] was 1.17 fold enrichment (6-mer frequency, TF over GST control), the binding signal [11] was 1.21 fold enrichment (6-mer frequency, TF over GST control) and the binding signal [12] was 1.04 fold enrichment (6-mer frequency, TF over GST control). For the same sequence, the binding signal [13] was 1.18 fold enrichment (6-mer frequency, TF over GST control), the binding signal [14] was 1.23 fold enrichment (6-mer frequency, TF over GST control) and the binding signal [15] was 1.24 fold enrichment (6-mer frequency, TF over GST control). The binding signal [16] was 1.32 fold enrichment (6-mer frequency, TF over GST control), the binding signal [17] was 1.25 fold enrichment (6-mer frequency, TF over GST control) and the binding signal [18] was 1.18 fold enrichment (6-mer frequency, TF over GST control).

Source: PMC7862700, “An all-to-all approach to the identification of sequence-specific readers for epigenetic DNA modifications on cytosine”
